Inconclusive results are not listed. The source made the active and inactive calls. Calls come from the whole dose curve; as a rule, active = well fitted curve in either direction with a large enough effect (not every such curve was filed as active); inconclusive = small, poorly fitted or top-dose-only effect, or another doubt; inactive = flat fitted curve, though single readings scatter.
Experiment: AP1 Signaling Pathway (AID 357);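 note: ME-180 reporter cells stimulated with EGF at its EC50 level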
Details: ME-180 (cervical carcinoma) AP-1-bla reporter, EGF-induced, beta-lactamase ratio, 5 h; at 17.2 µM (top of the series) unless noted
Method in brief: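 AP-1-bla ME-180 cells, Opti-MEM + 0.5% dialyzed FBS, plated overnight 37 °C. Cpd titration + EC50 EGF, 5 h 37 °C. CCF4 2.5 h RT; ex 405, em 460/530 ratio → %activity, AC50.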
% is set by controls: 0 for no effect and ±100 for the full control effect.

Activity change, negative = inhibition, inactive:
O=C(O)CC(NCc1ccco1)C(=O)OCCc1ccccc1 (stereo not given) 2.29%, CN1CCN(/C=N/c2sc3c(c2C#N)CCCCC3)CC1 4.68%, O=C(CN1C(=O)c2ccccc2S1(=O)=O)c1ccccc1 9.24%, CCOC(=O)CC(=O)CSc1nc2c(cc1C#N)CCCCCC2 -15.8%, Cc1cc(=O)oc(C)c1C(=O)NCC(C)C 0.878%, O=S1CCCSC1c1cccnc1 (stereo not given) 5.36%, Cn1c(=O)c2c(nc(NCCCO)n2Cc2cccc(C(F)(F)F)c2)n(C)c1=O 8.4%, Cc1cc2c(c(=O)n1Cc1cccnc1)C(c1ccccc1)C(C#N)=C(N)O2 (stereo not given) -14.1%, CCOC(=O)c1[nH]c2cc3c(cc2c1NC(=O)CN1CC(C)CC(C)C1)OCO3 (stereo not given) -14.1%, CC(=O)NC1(C(F)(F)F)C(=O)Nc2c1c(=O)n(C)c(=O)n2C (stereo not given) 21.1%, O=C(Cc1ccc(Cl)cc1)Nc1cccc(-c2nnc(-c3ccco3)o2)c1 -5.69%, Cc1cc(=O)oc2cc(OCC(=O)NCc3cccnc3)ccc12 0.0607%, Clc1ccc(-c2cn3c(n2)CCC3)cc1 4.83%, CCNC(=O)N(C(=O)NCC)n1c(C)nnc1C 6.49%, COC(=O)c1ccc(=O)n(Cc2ccco2)c1 4.81%, CCCOc1ccc(N2C(=O)CC(N(Cc3ccc(S(N)(=O)=O)cc3)C(=O)CC)C2=O)cc1 (stereo not given) -6.51%, OCCOCCNc1ncnc2c1cnn2-c1ccc(Cl)cc1 9.08%, Cn1c(=O)[nH]c(=O)c2c1nc(N1CCN(c3cccc(Cl)c3)CC1)n2CCCc1ccccc1 26.9%, COc1cc(C2CC(C(F)(F)F)n3ncc(C(=O)O)c3N2)cc(OC)c1OC (stereo not given) 6.2%, C=CCN=C(NC#N)SCCc1ccccc1 -4.76%, CCOC(=O)C1CSc2[nH]c(=O)sc2C1c1ccccc1 (stereo not given) 0.248%, Cn1c(=O)n(Cc2ccccc2)c(=O)c2c1nc(NCC1CCCO1)n2Cc1ccccc1 (stereo not given) -28.9%, Cc1c(C(Nc2ccccn2)c2ccccc2)c(=O)n(-c2ccccc2)n1C (stereo not given) -3.17%, O=C(c1ccco1)N1CCN(c2ncnc3c2[nH]c2ccccc23)CC1 -12%, Cc1ccc2cc(CNC(C)(C)C)c(=O)[nH]c2c1 2.11%, CN=c1sc2ccccc2n1CC(O)COCc1ccco1 (stereo not given) -8.62%, COC(=O)C1C(=O)NCC1c1ccccc1 (stereo not given) 9.38%, C=CCOC(=O)C1=C(C)NC(SCC(=O)Nc2ccc(C)c(Cl)c2)=C(C#N)C1c1ccco1 (stereo not given) -4.79%, CC(O)CNc1nc2c(c(=O)n(C)c(=O)n2C)n1Cc1cccc(C(F)(F)F)c1 (stereo not given) -10.4%, CC(NC(=O)OCc1ccccc1)C(=O)OCN1C(=O)c2ccccc2C1=O (stereo not given) -1.4%, CC(=O)N1CC=C2C(C#N)=C(N)C(C#N)(C#N)[C@H](c3ccoc3)[C@H]2C1 8.44%, CC/C(C)=C1\SC(N2CCN(C(C)=O)CC2)=NC1=O 2%, CCOc1ccc(C2C(C(=O)c3ccc(C)o3)=C(O)C(=O)N2CCN2CCOCC2)cc1OC (stereo not given) 0.475%, CN(C)CC(O)COc1ccc(-c2ccc(C#N)cc2)cc1 (stereo not given) 1.87%, Cc1c(-c2cccs2)[n+](=O)c2c(n1[O-])CCCC2 14.7%, Cc1nccn1-c1cc(C(C)C)c(C#N)c2nc3ccccc3n12 0.38%, CCc1nnc(NC(=O)c2c(O)c3c([nH]c2=O)CCCC3)s1 -9.97%, CCCCCCOc1ccc(N2C(=O)CC(N3CCN(C(=O)c4ccco4)CC3)C2=O)cc1 (stereo not given) -1.51%, Cc1ccc(OCC(=O)NCC(=O)n2nc(C)cc2C)cc1 -4.61%, O=c1c(-c2ccc(Cl)cc2)[n+]([O-])c2ccccc2n1O -1.42%
